Source: PubChem BioAssay (NCI)
Compounds without any hit were thinned out: in the full panel of roughly 83,000, 20% have a hit.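 Testing used 96-well plates and a 48-hour single-concentration exposure. Example: -40 means 40% of the starting cells died.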 Unmarked numbers belong to inactive results. Active and inactive are the calls of the source. The calls were made as follows: active = growth percent below 10; inactive = the rest.

system: HL-60(TB) leukemia; assay: NCI-60 one-dose screen, 48 h (100 = growth as untreated, 0 = no growth, -100 = all killed); details: 10 µM unless noted

| Structure (SMILES) | growth |
| --- | --- |
| COc1ccc(OC)c(Cn2cc(C#N)c(N)c2C(=O)c2ccc(Br)cc2)c1 | 20.7% |
| Cc1ccc(/C=C/C(=O)c2ccc(S(=O)(=O)NCCNc3nc(Nc4ccc(F)cc4)nc(N(C)C)n3)cc2)cc1 | 13.5% |
| CN1CCCN(Cc2ccc(C(=O)Nc3cccc(Nc4ccc5c(O)cccc5n4)c3)cc2C(F)(F)F)CC1 | -7.86% (active) |
| O=C(O)Cn1c(O)c(/C=C2/C=c3cc4c(cc3=NC2=O)OCCO4)sc1=S | 100% |
| Cc1ccc(-c2cc(C(=O)N=Nc3c(O)[nH]c4ccc(Br)cc34)c3ccccc3n2)cc1 | 15.8% |
| O=C(CSc1nnc(-c2ccc(-c3nc4ccc(Cl)cc4[nH]3)cc2)o1)Nc1ccc(Cl)cc1 | 4.27% (active) |
| CN1CCN(Cc2ccc(C(=O)Nc3cccc(Nc4ccc5cc(O)ccc5n4)c3)cc2C(F)(F)F)CC1 | -70.2% (active) |
| COc1ccc2ncc(C#Cc3cncc(C(=O)Nc4ccc(CN5CCN(C)CC5)c(C(F)(F)F)c4)c3)n2n1 | -60.2% (active) |
| O=C(c1cc2cc(OCCCN3CCC3)ccc2[nH]1)N1C[C@@H](CCl)c2c1cc(OCc1ccccc1)c1ccccc21 | -33.7% (active) |
| Cc1cc2nc3c4ccccc4n(CCCN(C)C)c3nc2cc1C | -40.5% (active) |
| CC(C)Sc1nc(NC2CC2)c(C#N)c(-c2ccccc2)n1 | 98.1% |
| COc1cc(/C=C/C(=O)c2ccc(C(F)(F)F)cc2)ccc1Oc1nc(Nc2ccc(F)cc2)nc(N(C)C)n1 | 80% |
| COc1ccc(C(=O)/C=C/c2ccc(OC)c(OCc3ccccc3)c2)cc1OC | 2.91% (active) |
| Clc1ccc(Nc2nnc(-c3c[nH]c4ccccc34)o2)cc1 | 43.4% |
| O=C1Nc2ccc(F)cc2/C1=C/C(=O)c1cc2ccccc2oc1=O | 85.6% |
| CC(=O)Nc1ccc(-c2cn(-c3cccc(C(=O)Nc4cc(CN5CCOCC5)cc(C(F)(F)F)c4)c3)nn2)cn1 | -54.3% (active) |
| O=C(CSc1nnc(-c2ccc3nc(-c4ccccc4)[nH]c3c2)o1)Nc1ccc(Br)cc1 | 51.3% |
| O=C1Nc2ccc(F)cc2/C1=C/c1cccc(OCc2ccccc2)c1 | -17.4% (active) |

| Structure (SMILES) | growth |
| --- | --- |
| COc1cc2c(c(OC)c1OC)C(=O)CC(c1cccc(NC(=O)c3cc(NC(=O)[C@@H](N)CO)ccc3C)c1)O2 (stereo not given in full) | 101% |
| CCOc1ccc2ncc(C#Cc3cncc(C(=O)Nc4ccc(CN5CCN(C)CC5)c(C(F)(F)F)c4)c3)n2n1 | 1.2% (active) |
| O=C1Nc2cc(Cl)ccc2/C1=C/c1cccc(OCc2ccc(Br)cc2F)c1 | -57.8% (active) |
| C=C1CCC2C3(C)COC(c4cccc(F)c4)OC3CCC2(C)C1C/C=C1/C(=O)OCC1O (stereo not given) | 4.43% (active) |
| O=C(N/N=C/c1ccc(Cl)o1)c1[nH]c2ccc(Br)cc2c1-c1ccccc1 | -42.4% (active) |
| Cc1ccc(C2=NN(c3nc(-c4cc5ccccc5oc4=O)cs3)C(c3ccc(C)cc3)C2)cc1 (stereo not given) | 91% |
| O=C1Nc2ccc(Cl)cc2/C1=C/c1cccc(OCc2ccccn2)c1 | -25% (active) |
| CCOC(=O)C(N=Nc1ccc(S(=O)(=O)N=C(N)N)cc1)C(C)=O (stereo not given) | 96.4% |
| Cn1cc(Nc2ncnc(-c3ccc(N4CCCC4)c(C#N)c3)n2)cn1 | 49.1% |
| O=C(CNc1nc(-c2ccccc2)cs1)Nc1ccc([N+](=O)[O-])cc1Cl | 21.9% |
| Nc1nc(-c2ccccc2)c(N=Nc2ccc([N+](=O)[O-])cc2Cl)s1 | 98.1% |
| Cc1ccc(C2CC(c3ccc(NC(=O)Nc4ccccc4)cc3)=NN2c2ccc(S(N)(=O)=O)cc2)cc1 (stereo not given) | -42.5% (active) |
| Cc1nn(-c2ccccc2)c2nc(C)n(C(=O)N/N=C/c3ccccc3)c(=O)c12 | 104% |
| COc1ccccc1C(=O)NNC(=O)CSc1nc2c(c(=O)[nH]1)CCCC2 | 100% |
| Cn1nc(C(F)(F)F)cc1-c1cc(Cl)c(COc2ccc(Cl)cc2)c(-c2ccc(Cl)c(C(F)(F)F)c2)c1O | -22.5% (active) |
| C/C(=N\N=C1/C(=O)Nc2ccccc21)c1ccc2c(c1)Nc1ccccc1S2 | 63.6% |
| CC(C)c1sc(NC(=O)c2cc(NC(=O)c3cc(NC(=O)c4nccn4C)cn3C)cn2C)nc1C(=O)NCCCN(C)C | 47.1% |
